# Laboratory results: PubChem BioAssay (NCI)
# The panel holds about 83,000 compounds, 20% with a hit somewhere; the sample as a whole holds those more often.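 96-well plates, one dose, 48 hours. Percent growth reported; active if below 10.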 Values without a mark were called inactive. Active and inactive are the calls of the source.
# Experiments:
# Assay in all cases: NCI-60 one-dose screen, 48 h (100 = growth as untreated, 0 = no growth, -100 = all killed)
# Conditions in all cases: 10 µM unless noted
# NCI-H23 lung = tested on: NCI-H23 lung
# NCI-H226 lung = tested on: NCI-H226 lung
# NCI-H322M lung = tested on: NCI-H322M lung
# HOP-62 NSCLC = tested on: HOP-62 NSCLC
# NCI-H460 lung = tested on: NCI-H460 lung
# HOP-92 NSCLC = tested on: HOP-92 NSCLC
# NCI-H522 lung = tested on: NCI-H522 lung
# A549/ATCC NSCLC = tested on: A549/ATCC NSCLC
# 786-0 renal = tested on: 786-0 renal
# COLO 205 colon = tested on: COLO 205 colon
# DU-145 prostate = tested on: DU-145 prostate
# K-562 leukemia = tested on: K-562 leukemia
# MALME-3M melanoma = tested on: MALME-3M melanoma
# MDA-MB-231 breast = tested on: MDA-MB-231 breast
# RXF 393 renal = tested on: RXF 393 renal
# SF-268 CNS = tested on: SF-268 CNS
# SF-295 CNS = tested on: SF-295 CNS
# SF-539 CNS = tested on: SF-539 CNS
# UACC-257 melanoma = tested on: UACC-257 melanoma
SMILES,growth (NCI-H23 lung),growth (NCI-H226 lung) [%],growth (NCI-H322M lung),growth (HOP-62 NSCLC),growth (NCI-H460 lung),growth (HOP-92 NSCLC),growth (NCI-H522 lung),growth (A549/ATCC NSCLC),growth (786-0 renal),growth (COLO 205 colon),growth (DU-145 prostate),growth (K-562 leukemia),growth (MALME-3M melanoma),growth (MDA-MB-231 breast),growth (RXF 393 renal),growth (SF-268 CNS) [%],growth (SF-295 CNS),growth (SF-539 CNS),growth (UACC-257 melanoma)
O=c1[nH]c(=O)n(C2CC(O)C(CO)O2)cc1CO (configuration not stated),41.6%,98.2,102%,32.8%,65.9%,105%,101%,86.5%,-18.5% (active),120%,111%,82.3%,90.1%,102%,99.5%,99.8,110%,95.7%,103%
COc1ccc(OC)c(Nc2nc3nonc3nc2Nc2cc(OC)ccc2OC)c1,50%,50.3,68.6%,-12.8% (active),22%,13.2%,37.7%,20.7%,-23.8% (active),93.7%,55.5%,75.5%,29.9%,-1.9% (active),14.8%,45.6,77.9%,9.98% (active),52.1%
COc1ccc(C2=NC(=O)NC2c2ccc(OC)cc2)cc1 (configuration not stated),68.3%,74,132%,42.3%,72.9%,26%,54%,82.8%,38.6%,58.7%,88.5%,21.2%,75.5%,73.9%,108%,73.3,79.7%,62.4%,105%
COc1cc(-c2cc(-c3ccc(Nc4nc(Nc5ccccc5)nc(Nc5ccc(Cl)cc5)n4)cc3)nc(N)n2)cc(OC)c1OC,46.9%,75.6,81.9%,47.2%,65.8%,42.4%,66.3%,79.3%,44%,76.6%,94.7%,23.8%,59.9%,59%,78.1%,86.6,70.5%,77.4%,99.4%
O=C(Nc1ccc(N2CCCCC2)c(Cl)c1)c1ccc(Br)o1,81.3%,82.1,115%,109%,69.4%,105%,87.2%,82.5%,97.6%,103%,68%,68.1%,-66.9% (active),69.2%,108%,76,105%,118%,67.5%
COc1cc(/C=C/C(=O)c2ccc(Nc3nc(Nc4ccccc4)nc(Nc4ccc(Cl)cc4)n3)cc2)cc(OC)c1OC,15.5%,39.2,73.3%,52.7%,50.5%,1.92% (active),77.3%,84.5%,-25.4% (active),94.8%,77%,28.9%,44.3%,58.1%,58.5%,73.2,64.3%,72.8%,87.1%
COc1ccc(OC)c(Nc2nc3nonc3nc2Nc2cccc(Br)c2)c1,6.27% (active),13.4,5.13% (active),8.04% (active),0.718% (active),-25.5% (active),-13% (active),9.15% (active),22.1%,-79.3% (active),26%,10.2%,11.3%,-8.18% (active),23.7%,21.1,-19.3% (active),-7.16% (active),-12.5% (active)
CC[C@]1(O)C[C@H]2CN(CCc3c([nH]c4ccccc34)[C@@](C(=O)OC)(c3cc4c(cc3OC)N(C=O)[C@H]3[C@@](O)(C(=O)OC)[C@H](OC(C)=O)[C@]5(CC)C=CCN6CC[C@]43[C@@H]65)C2)C1,290%,28.2,43.7%,11.7%,-2.68% (active),72.3%,-13.1% (active),16.6%,12.4%,-57.2% (active),-42.5% (active),-0.624% (active),45.4%,-27.1% (active),-36% (active),23.9,13.6%,-28.7% (active),5.68% (active)
